The results in this text go back to PubChem BioAssay (NCI).

This is part of a sample that, as a whole, favours compounds with a hit. Of some 79,000 tested, about 15% had one in any assay. Unmarked numbers belong to inactive results. Activity calls are given as the source filed them. No stated cut-off is given here; in the data, active means growth inhibition above about 70%; inactive means the rest.

The first assay is described as follows: NCI Yeast Anticancer Drug Screen. Data for the cln2 rad14 strain (AID 165).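 Further: 0% = growth equal to vehicle treated cultures.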 Particulars: S. cerevisiae cln2 rad14 strain, at 5.0 µM (retest, dose inferred, filed as 0.5), active compounds read high. The procedure, abridged: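 Compounds are applied to the cln2 rad14 yeast strain, and growth is then compared with that of vehicle-treated cultures to give inhibition.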
For the compound `CCCCCCC(=O)[O][Hg][c]1ccccc1`, the growth inhibition is 99% (active). Regarding `CCC[CH2][Sn]1([CH2]CCC)[O]C(=O)CN=Cc2ccccc2[O]1`, the growth inhibition is 91% (active). Consider `C[C@]12CC[C@H](O)C[C@@H]1CC[C@@H]1[C@@H]2CC[C@]2(C)C(=O)/C(=C/O)C[C@@H]12`, for which the growth inhibition was -15%.

As for `CC(CCc1ccccc1)NC(C)C(O)c1ccc(O)cc1` (stereo unspecified), the growth inhibition is 9%.

Still in this assay, the particulars now being: S. cerevisiae cln2 rad14 strain, at 50.0 µM (retest, dose inferred, filed as 5.0), active compounds read high.
For the compound `CCOC(=O)C1C(O)=C(P(=O)(C2=C(O)C(C(=O)OCC)C(c3ccc(OC(C)=O)cc3)C(C(=O)O)C2=O)N(CCCl)CCCl)C(=O)C(C(=O)O)C1c1ccc(OC(C)=O)cc1` (stereo unspecified), the growth inhibition is 73% (active).

Regarding `c1ccc([As+](c2ccccc2)(c2ccccc2)c2cccc3ccccc23)cc1`, the growth inhibition was 99% (active).

On to `CCCCCCCCc1ccc(OCCN(CCCl)CCCl)cc1`, for which the growth inhibition was 99% (active). As for `S=C=NCCc1ccccc1`, the growth inhibition was 8%. With `COC1=C(Cl)C(=O)c2ccccc2C1=O`, the growth inhibition was 98% (active).

As to `CN(C)c1ccc(N=Nc2cccc(C(=O)[O-])c2)cc1.CN(C)c1ccc(N=Nc2cccc(C(=O)[O-])c2)cc1.NC1CCCCC1N.O=[N+]([O-])O.[Pt+4]`, the growth inhibition was 97% (active). With `CCOC(=O)c1ccc(N=Cc2ccc(N(CCCl)CCCl)cc2C)cc1`, the growth inhibition was -15%. For the compound `O=c1s[se]c2ccccc12`, the growth inhibition was 98% (active). As to `CC1CCC2(OC1)OC1C(O)C3C4CCC5CC(OC6OC(CO)C(OC7OC(CO)C(O)C(OC8OCC(O)C(O)C8O)C7OC7OC(CO)C(O)C(OC8OC(CO)C(O)C(O)C8O)C7O)C(O)C6O)C(O)CC5(C)C4CCC3(C)C1C2C` (stereo unspecified), the growth inhibition is 99% (active).

With `CN(C)c1ccc(/C=C/c2cc3scc(-c4ccccc4)[n+]3c3ccccc23)cc1`, the growth inhibition is 98% (active). Turning to `CSCCC([NH-])C(=O)O.CSCCC([NH-])C(=O)O.[Zn+2]` (stereo unspecified), the growth inhibition is -6%.

`O=C(O)CN1CCN(CC(=O)O)CC(=O)[O][Hg][O]C(=O)C1`: the growth inhibition is 99% (active). `Cc1c2ccncc2c(CN(CCCl)CCCl)c2c3ccccc3n(C)c12`: the growth inhibition is 96% (active). Same read-out and setting: in the case of `COc1ccc(P2(=S)Oc3ccc(C(c4ccccc4)(c4ccccc4)c4ccccc4)cc3O2)cc1` (stereo unspecified) it was 98% (active); in that of `Cc1cc[n+](C2=C(Nc3c(C)cccc3C)C(=O)c3ccccc3C2=O)cc1`, 54%; in that of `C(#C[PH+](c1ccccc1)c1ccccc1)c1ccccc1.C(#C[PH+](c1ccccc1)c1ccccc1)c1ccccc1.C(#C[PH+](c1ccccc1)c1ccccc1)c1ccccc1.[C-]#[O+].[C-]#[O+].[C-]#[O+].[Cr]`, 39%. Same read-out and setting: in the case of `CC(=O)O.[RuH].c1ccc([PH+](c2ccccc2)c2ccccc2)cc1.c1ccc([PH+](c2ccccc2)c2ccccc2)cc1.c1ccc([PH+](c2ccccc2)c2ccccc2)cc1` it was 91% (active); in that of `O=C(N/N=C/c1cc(Br)cc(Br)c1[O-])c1ccccc1O.O=C(N/N=C/c1cc(Br)cc(Br)c1[O-])c1ccccc1O.[Ni+2]`, 98% (active). `O=C(C[n+]1ccccc1)C1CCc2ccccc2C1` (stereo unspecified): the growth inhibition was -5%. In the case of `CC(=O)[O-].CC(=O)[O-].O=C(N/N=C/c1cc(Cl)cc(Cl)c1[OH2+])c1ccncc1.[Zn+2]`, the growth inhibition was -4%. On the same count and under the same terms, in the case of `ClCCN(CCCl)CCN1c2ccc3ccccc3c2Sc2ccc3ccccc3c21` it was 1%; in that of `C=CCc1cc(Cl)ccc1OC(=O)N(C)C`, -1%. Consider `CC(=O)[O][Sn]([CH3])([CH3])[c]1ccccc1`, for which the growth inhibition is 77% (active). For `NCCNCCNCCNCCN` (tested in a mixture with another compound), the growth inhibition was 4%. `CC(=O)[CH-]C(C)=O.CC(=O)[CH-]C(C)=O.[O-]c1ccccc1.[O-]c1ccccc1.[Ti+4]`: the growth inhibition was 21%.

As to `NC(=O)c1ccc(C(=O)Nc2ccc([As](=O)(O)O)cc2)cc1`, the growth inhibition was -14%. On the same count and under the same terms, with `[C-]#[O+].[C-]#[O+].[CH3][Sn]([CH3])[c]1ccccc1.[Fe+5].[c-]1[c-][c-][cH-][c-]1` the figure was 85% (active).

For the compound `CC(C)(C)S.[Hg]`, the growth inhibition was 99% (active).

For the compound `O=C(O)C(O)(c1ccc(-c2ccccc2)cc1)c1ccc(-c2ccccc2)cc1`, the growth inhibition is 93% (active).

Take `Cc1ccc2c(-c3ccccc3)c3ccccc3[s+]c2c1`: the growth inhibition was 99% (active). For `CCOC(=O)[C]1([Pb]([CH3])([CH3])[CH3])N=NC(C(=O)OC)=C1C(=O)OC` (stereo unspecified), the growth inhibition is 5%. Consider `CCCNC1=C(C)C(=O)C2=C(C1=O)[C@H](COC(N)=O)[C@]1(OC)[C@@H]3N[C@@H]3CN21`, for which the growth inhibition is 79% (active).
